Sampled rows, rich in hits. Any-hit rate of the full collection: about 1.9%.
HttQ103 aggreg – inhibitors of mutant huntingtin aggregate formation in PC12 cells | PC12 HttQ103-GFP aggregates, Acumen cytometry, 40 h | Potency, µM (titrated, usually from 46.1 µM), without a hit: at the highest dose activity change, negative = inhibition, actives largely listed as inhibitors | AID 1688 | hit rate 1.1% among 220,000; also: % is scaled to controls: 0 for no effect and ±100 for the full control effect; nearly all actives have a fitted effect of over 60% in size
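Steps: seed 1500 PC12 HTTQ103-GFP cells/well; add tebufenozide, 100 nM final; add compound titration; add ATPLite reagent; quantify GFP aggregates by laser scanning cytometry.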
ERK EGF block – EGF-driven ERK pathway inhibition. HEK293-V1b, EGF-stimulated phospho-ERK AlphaScreen. Potency, µM (top dose mostly 11.5 µM), inactives show at the highest dose activity change, negative = inhibition, actives largely listed as inhibitors. hit rate 0.41% among 130,000. AID 1454;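 also: plate controls were stimulated vehicle wells for no effect and unstimulated vehicle basal for full effect; nearly all actives have a fitted effect of over 55% in size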
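Stably V1b-transfected HEK293 cells; 30 min compound, then EGF 25 nM final for 5 min at 37C; 10 min lysis; phospho-ERK by AlphaScreen after 5 hr beads at room temperature.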
NPSR antag – blocks cAMP signaling of the human neuropeptide S receptor | hit rate 1% among 220,000 | Q6W5P4 | Potency, µM (top dose mostly 38.3 µM), for inactives: at the top dose activity change, negative = inhibition, actives largely listed as inhibitors | CHO-NPSR cells, cAMP TR-FRET, antagonist mode | AID 1461; also: % is scaled to controls: 0 for no effect and ±100 for the full control effect; nearly all actives have a fitted effect of over 50% in size
Target sequence (Q6W5P4 whole entry, looked up): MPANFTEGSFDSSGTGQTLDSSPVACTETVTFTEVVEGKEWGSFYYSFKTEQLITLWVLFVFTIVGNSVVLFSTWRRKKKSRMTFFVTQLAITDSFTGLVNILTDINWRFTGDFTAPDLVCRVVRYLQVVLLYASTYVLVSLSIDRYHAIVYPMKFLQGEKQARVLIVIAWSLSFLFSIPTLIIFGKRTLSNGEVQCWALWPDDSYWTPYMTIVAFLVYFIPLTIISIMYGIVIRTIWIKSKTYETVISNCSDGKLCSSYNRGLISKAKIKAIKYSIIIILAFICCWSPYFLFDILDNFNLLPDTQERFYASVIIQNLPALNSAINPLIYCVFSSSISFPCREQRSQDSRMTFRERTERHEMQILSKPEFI
HTT cytoprotect – cytoprotection in Huntington HTT-Q103 PC12 cell model; Potency, µM (doses to about 56.4 µM), inactives show cytoprotection (ATP increase), actives largely listed as activators; hit rate 0.14% among 230,000; PC12 HTT-Q103 induced, cytoprotection, ATP luminescence, 40 h; AID 1471; also: % of control where 0% means no effect; nearly all actives have a fitted effect of over 45% in size
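Compounds were screened for protection of PC12 cells against cell death after tebufenozide induction (100 nM final) of mutant Huntingtin exon 1 (Q103) fused to GFP.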
IMPase Li cell – IMPase inhibition in cells with lithium potentiation; Potency, µM (doses to about 59.4 µM), without a hit: top-dose activity, negative = IMPase inhibition, actives largely listed as inhibitors; CHO-M1 cells, IP1 TR-FRET (IP-One), carbachol + lithium; hit rate 0.35% among 210,000; AID 1457;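 also: IP1 builds up when IMPase is blocked and the TR-FRET signal falls; plate controls were basal vehicle for no effect and high inhibitor control for full effect; nearly all actives have a fitted effect of over 50% in size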
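Concentration–response in CHO-M1 cells, lithium-potentiated; 30 min at 37C. IP1 detected by competitive TR-FRET after 10 min lysis at RT. Hill-fitted AC50.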
Numbers without * were called inactive; [ ] = remark or other dose. Calls follow the shape of the dose curve; as a rule, active = well fitted curve in the direction sought with a large enough effect; inconclusive = small, poorly fitted or top-dose-only effect, or another doubt; inactive = no such curve, though single readings can be large; an effect the other way counts as inactive or inconclusive. Potency is read from the fitted curve at half-maximal effect.

Results for Nc1nnc(Cc2ccc(Cl)c(Cl)c2)s1 ?
HttQ103 aggreg: 5.62µM*; NPSR antag: 2.4%[46.1 µM]; HTT cytoprotect: -2.8%; IMPase Li cell: 12.3%[38.3 µM]

Results for O=c1cc(-c2ccc(O)cc2)oc2cc(O)cc(O)c12 ?
ERK EGF block: -3.4%; NPSR antag: 25.1µM*; HTT cytoprotect: inconclusive; IMPase Li cell: 28.0%

What do the screens show for `Cc1cccc[n+]1C1C(c2ccccc2)C(C#N)=C(C(=C=[N-])C#N)NC1(O)C1CC1` (centres undefined)?
HttQ103 aggreg: -1.9%; NPSR antag: 16.2%[46.1 µM]; HTT cytoprotect: -16.0%; IMPase Li cell: inconclusive

What do the screens show for `Cc1ccc([N+](=O)[O-])cc1S(=O)(=O)N(C(=O)c1ccncc1)c1ccc2oc3c(c2c1)CCCC3`?
HttQ103 aggreg: 17.8µM*; ERK EGF block: -6.4%; NPSR antag: -23.1%; HTT cytoprotect: 11.1%[10 µM]; IMPase Li cell: -4.4%

What do the screens show for `O=C(Nc1n[nH]c(C2CCCCC2)n1)C1CCCCC1`?
HttQ103 aggreg: 4.47µM*; NPSR antag: -8.3%[46.1 µM]; HTT cytoprotect: -0.6%; IMPase Li cell: 26.4%[38.3 µM]

Results for Cc1nn(CC(O)CN2c3ccccc3Sc3ccccc32)c(C)c1Br (centres undefined) ?
HttQ103 aggreg: -21.1%; NPSR antag: 6.31µM*; HTT cytoprotect: 17.7%[10 µM]; IMPase Li cell: 12.9%[38.3 µM]

What do the screens show for `CCCOc1ccc(C(CC(=O)O)NC(=O)c2sc3ccccc3c2Cl)cc1` (centres undefined)?
HttQ103 aggreg: -23.0%; ERK EGF block: 4.1%; NPSR antag: -29.0%; HTT cytoprotect: -9.0%; IMPase Li cell: 3.16µM*

Results for CN(C)S(=O)(=O)Oc1cccc(C(=O)Nc2ccc(Cl)c(Cl)c2)c1 ?
HttQ103 aggreg: 12.6µM*; NPSR antag: -28.9%[46.1 µM]; HTT cytoprotect: -45.8%; IMPase Li cell: 18.9%[38.3 µM]

What do the screens show for `O=C(CN(Cc1cccs1)C(=O)c1csnn1)NC1CCCC1`?
HttQ103 aggreg: 14.4%; ERK EGF block: 3.9%; NPSR antag: -0.4%[46.1 µM]; HTT cytoprotect: 23.0%[10 µM]; IMPase Li cell: -2.9%

What do the screens show for `CCC(=O)Nc1cc(ON=C(C)C)cc([N+](=O)[O-])c1`?
HttQ103 aggreg: 16.0%; ERK EGF block: -6.9%; NPSR antag: 12.2%; IMPase Li cell: -0.8%

How did C(=N\Nc1nc2ccccc2[nH]1)/c1ccccn1 do in these assays?
HttQ103 aggreg: 7.08µM*; ERK EGF block: -4.7%; NPSR antag: 10µM*; HTT cytoprotect: -198.6%; IMPase Li cell: 19.5%

What do the screens show for `COc1cccc([C@@H]2Oc3ccc(OC)cc3C[C@H]2OC(=O)NS(=O)(=O)c2ccc(C)cc2)c1`?
ERK EGF block: -5.4%; HTT cytoprotect: -15.4%; IMPase Li cell: 15.2%

What do the screens show for `O=[N+]([O-])c1ccc(/C=N/n2c(C3CCCCC3)n[nH]c2=S)cc1`?
HttQ103 aggreg: 0.6%; NPSR antag: -7.0%[46.1 µM]; HTT cytoprotect: -10.9%; IMPase Li cell: 10.4%[38.3 µM]

How did CCOC(=O)c1c(C)nc2ccccn12 do in these assays?
HttQ103 aggreg: -22.8%; NPSR antag: 11.0%[7.67 µM]; HTT cytoprotect: 4.3%; IMPase Li cell: -8.7%[38.3 µM]

Results for Cc1ccc(/C=N/Nc2cn[nH]c(=O)n2)o1 ?
HttQ103 aggreg: 1.6%; ERK EGF block: -0.4%; NPSR antag: -15.5%; HTT cytoprotect: inconclusive; IMPase Li cell: 7.9%

What do the screens show for `C/C(Cl)=C\Cn1c(NCCc2ccccc2)nc2c1c(=O)n(C)c(=O)n2C`?
HttQ103 aggreg: 4.47µM*; NPSR antag: -10.8%[46.1 µM]; HTT cytoprotect: -64.4%; IMPase Li cell: 4.0%[38.3 µM]

Results for Cc1cc(=O)oc2cc(NC(=O)c3cc4ccccc4o3)ccc12 ?
HttQ103 aggreg: 3.5%; NPSR antag: inconclusive; HTT cytoprotect: -19.5%; IMPase Li cell: 2µM*

How did COc1ccc(-c2cc3ccccc3n2CC(O)CN2CCCCC2)cc1 (centres undefined) do in these assays?
HttQ103 aggreg: -33.2%[9.22 µM]; ERK EGF block: -2.4%[57.5 µM]; NPSR antag: -8.0%; HTT cytoprotect: -11.4%[10 µM]

Results for CCN(CC)c1ccc(/C=N/N2CCN(Cc3ccc(C)cc3)CC2)c(O)c1 ?
HttQ103 aggreg: 0.631µM*; NPSR antag: -2.3%[46.1 µM]; HTT cytoprotect: -13.6%; IMPase Li cell: 3.7%[38.3 µM]

How did COc1ccc(/C=C/C(=O)CC(=O)/C=C/c2cccc(O)c2OC)cc1O do in these assays?
HTT cytoprotect: inconclusive; IMPase Li cell: 13.7%

Results for O=C(Nc1ncccn1)C1CCCCC1 ?
HttQ103 aggreg: -13.0%[9.22 µM]; ERK EGF block: 0.7%; NPSR antag: -4.3%; HTT cytoprotect: -1.8%[10 µM]; IMPase Li cell: 0.2%

What do the screens show for `CCCCCC(CC)COC(=O)CC(C(=O)OCC(CC)CCCC)S(=O)(=O)O` (centres undefined)?
HttQ103 aggreg: -11.7%; HTT cytoprotect: -2.3%

How did O=c1[nH]n2c(=O)c3c([nH]c2c1N=Nc1cccc(Cl)c1)CCCC3 do in these assays?
HttQ103 aggreg: inconclusive; ERK EGF block: -5.5%; NPSR antag: 10µM*; HTT cytoprotect: -8.4%[1.9 µM]; IMPase Li cell: 20.0%

Results for CCCn1c(C)nc2c(NCCO)nc(C)nc21 ?
ERK EGF block: -1.3%; HTT cytoprotect: 9.9%; IMPase Li cell: -9.0%

What do the screens show for `COC(=O)CNC(c1ccccc1)c1cc(Cl)ccc1NC(=O)c1cccc(Cl)c1` (centres undefined)?
HttQ103 aggreg: -15.6%; ERK EGF block: -0.9%; NPSR antag: -52.8%; HTT cytoprotect: -1.0%[10 µM]; IMPase Li cell: 16.5%

Results for CCOc1ccc(NC2=C(OC)C(=O)c3ccccc3C2=O)cc1 ?
HttQ103 aggreg: inconclusive; ERK EGF block: 12.6µM*; NPSR antag: -29.9%; HTT cytoprotect: -59.8%[10 µM]; IMPase Li cell: 45.9%

Results for O=C(O)CCC/C=C\C[C@H]1[C@@H](/C=C\[C@@H](O)C2Cc3ccccc3C2)[C@H](F)C[C@H]1O ?
HTT cytoprotect: 15.1%[1.9 µM]

Results for CC(C)[C@H](NC(=O)c1ccccc1)C(=O)OCc1nc2scc(-c3ccccc3)c2c(=O)[nH]1 ?
HttQ103 aggreg: -24.7%; ERK EGF block: 35.5µM*; NPSR antag: -6.4%; HTT cytoprotect: -14.3%[10 µM]; IMPase Li cell: 2.9%

Results for C=C1c2cccc(OC)c2O[C@H](C(=O)OCC)[C@@H]1CCC(C)C ?
HTT cytoprotect: -0.5%; IMPase Li cell: 6.2%

Results for Cc1cc(-c2nn(-c3ccccc3)cc2/C=C2\SC(N)=NC2=O)ccc1OC(C)C ?
HttQ103 aggreg: 3.3%; ERK EGF block: -3.4%; NPSR antag: -28.8%[46.1 µM]; HTT cytoprotect: -8.7%[10 µM]; IMPase Li cell: -14.1%

Results for COC(=O)C1=C(C(=O)OC)[C@@H]2Nc3ccccc3[C@@]23C[C@@H](C(=O)OC)N(S(=O)(=O)c2c(C)noc2C)C3=N1 ?
HTT cytoprotect: -7.6%[10 µM]; IMPase Li cell: 7.5%

Results for Cc1nn2c3ccccc3n(Cc3ccccc3)c2nc1=O ?
HttQ103 aggreg: 19.6%; ERK EGF block: 12.8%; NPSR antag: -12.2%[46.1 µM]; HTT cytoprotect: -3.6%[10 µM]; IMPase Li cell: 2.7%

What do the screens show for `Cc1ccc(C)c(NC(=O)c2cnn3ccccc23)c1`?
HttQ103 aggreg: 12.6µM*; NPSR antag: -13.0%[46.1 µM]; HTT cytoprotect: -103.4%; IMPase Li cell: 0.0%[38.3 µM]

How did CCC(=C(c1ccc(OC)cc1)c1ccc(OC)cc1)c1cn(CC(O)CN2CCN(C)CC2)c2ccccc12 (centres undefined) do in these assays?
HttQ103 aggreg: 15.8µM*; NPSR antag: inconclusive; HTT cytoprotect: -99.3%; IMPase Li cell: 49.1%[38.3 µM]
